# Experimental data as given in ChEMBL document CHEMBL3988442, “University of Dundee, Small-Polar-MMV Screening Library” (2021).
# Organism: Homo sapiens
# Assay: To identify inhibition of the IFN signalling (Jak-Stat) pathway via expression of an eGFP reporter gene under the control of an IFN-stimulated response element (ISRE) containing MxA promoter.
# Format: functional
# Set-up: scale not given: direction of the effect not stated beside the values
# Conditions: 30 µM
row,SMILES,Percent Effect [%]
1,CCCS(=O)(=O)c1ncc(CN2CCC(CO)CC2)n1CC1CCCO1 (stereo not drawn),-4.14
2,CS(=O)(=O)NC1CCN(C(=O)NCCc2ccccc2F)CC1,10.3
3,Cn1ccc(CN2CCC(CCc3ccc(O)cc3)CC2)cc1=O,10.3
4,Cc1cc(N2CCN(CCO)CC2)nc(-c2ccncc2)n1,-0.921
5,COc1c(CNC2CCN(C(C)(C)C)CC2)c(C(C)C)nn1C,-8.8
6,O=C1[C@@H]2CCN(Cc3ccncc3)C[C@@H]2OCCN1c1ccccc1,-13.1
7,CC(C)c1cc(NC(=O)c2ccc(NC3CC3)nc2)[nH]n1,-1.61
8,CN(C)C(=O)N1C[C@@H]2CC[C@H](C1)N(Cc1ccc3nsnc3c1)C2,-11.8
9,Cc1csc(N2CCCN(Cc3noc(C)n3)CC2)n1,11.2
10,CC(C)c1nccn1C1CCCN(C(=O)c2ccc3c(c2)OCO3)C1 (stereo not drawn),9.94
11,Cc1nc(C)n(C2CCCN(C(=O)c3cc(C(N)=O)cs3)C2)n1 (stereo not drawn),-7.04
12,CCN1CC(C(=O)NCc2ccccc2-n2cccn2)CC1=O (stereo not drawn),11
13,Cc1cnn(C2CN(CC(O)c3ccc(F)cc3)C2)c1 (stereo not drawn),17.9
14,CC(C)CN1CCN(Cc2nc3ccccc3[nH]2)[C@H]2CS(=O)(=O)C[C@H]21,0.0398
15,OCCC1CN(C2CCC2)CCN1C1CCCC1 (stereo not drawn),-37
16,Cc1cc(C)c2nc(CN3CC[C@@H](O)C3)cc(O)c2c1,-16.8
17,c1ccc(CN2CCN(Cc3cscn3)CC2)cc1,7.07
18,O=C(CSc1nncs1)N1CCN(Cc2ccc(Cl)s2)CC1,16.3
19,CC1CN(C(=O)CN(Cc2ccco2)C2CC2)CCO1 (stereo not drawn),22.1
20,C=Cc1ccc(C(=O)N2CCCC(Nc3ccc(OC)cc3)C2)cc1 (stereo not drawn),12.3

row,SMILES,Percent Effect [%]
1,COCc1ncn2c1CN(C(=O)C1CC=CC1)CC2,2.37
2,c1ccc(Cn2ccnc2CN2CCOC(Cn3cccn3)C2)cc1 (stereo not drawn),2.94
3,CC(C)c1csc(C2CCCN(C(=O)c3ccc(=O)n(C)n3)C2)n1 (stereo not drawn),26
4,Cc1csc(C2CCCCN2C(=O)CN(C)C2CC2)n1 (stereo not drawn),-15.9
5,CC(C)NC(=O)N1CCN(CC2CC2)CC2(CC(=O)N(C)C2)C1 (stereo not drawn),-5.18
6,Cc1ccc(C(=O)N2CC[C@@H]3[C@H]2CCC(=O)N3c2ccccc2)o1,12.1
7,Cn1cc(CN2CCCN(C(=O)c3ccc4c(c3)COC4)CC2)cn1,8.45
8,O=C(c1cncc(N2CCC3(CCNCC3)CC2)n1)N1CCCC1,12.9
9,Cn1ncc2c(=O)[nH]c(CN3CCC(Cc4ccccc4)CC3)nc21,-0.345
10,O=C(NCc1cnc2n1CCN(Cc1ccsc1)CC2)C1CCC1,-5.3
11,CC(=O)c1cn(CCC(=O)N[C@H](C(=O)O)C(C)C)c2ccccc12,8.13
12,Cc1nn(C)c(C)c1C1CCCN1C(=O)CCCn1cccn1 (stereo not drawn),9.1
13,COc1nc2c(cc1C(=O)N1C[C@H](N)C[C@H]1C(=O)NC(C)C)CCC2,9.52
14,OC1CCN(Cc2c(C3CCCNC3)[nH]c3ncccc23)CC1 (stereo not drawn),-1.37
15,CCN1CC2(CC1=O)CN(Cc1ccco1)CCN(C(=O)N(C)C)C2 (stereo not drawn),-2.04
16,Cc1ccc(C(CNCc2ccncc2)N2CCOCC2)s1 (stereo not drawn),18.3
17,CCOc1ncccc1C(=O)N1CCCCC1c1nccs1 (stereo not drawn),10.1
18,Cn1cc(CN2CC[C@@H]3[C@@H](CCC(=O)N3CCc3c[nH]cn3)C2)cn1,-5.47
19,O=C(c1cscn1)N1CCC[C@]2(C[C@H](OCC3CC3)CO2)C1,2.38

# Target: T1, Tyrosyl-tRNA synthetase, putative (Trypanosoma cruzi (strain CL Brener)) (UniProt Q4DSP6)
# T1 sequence (whole entry): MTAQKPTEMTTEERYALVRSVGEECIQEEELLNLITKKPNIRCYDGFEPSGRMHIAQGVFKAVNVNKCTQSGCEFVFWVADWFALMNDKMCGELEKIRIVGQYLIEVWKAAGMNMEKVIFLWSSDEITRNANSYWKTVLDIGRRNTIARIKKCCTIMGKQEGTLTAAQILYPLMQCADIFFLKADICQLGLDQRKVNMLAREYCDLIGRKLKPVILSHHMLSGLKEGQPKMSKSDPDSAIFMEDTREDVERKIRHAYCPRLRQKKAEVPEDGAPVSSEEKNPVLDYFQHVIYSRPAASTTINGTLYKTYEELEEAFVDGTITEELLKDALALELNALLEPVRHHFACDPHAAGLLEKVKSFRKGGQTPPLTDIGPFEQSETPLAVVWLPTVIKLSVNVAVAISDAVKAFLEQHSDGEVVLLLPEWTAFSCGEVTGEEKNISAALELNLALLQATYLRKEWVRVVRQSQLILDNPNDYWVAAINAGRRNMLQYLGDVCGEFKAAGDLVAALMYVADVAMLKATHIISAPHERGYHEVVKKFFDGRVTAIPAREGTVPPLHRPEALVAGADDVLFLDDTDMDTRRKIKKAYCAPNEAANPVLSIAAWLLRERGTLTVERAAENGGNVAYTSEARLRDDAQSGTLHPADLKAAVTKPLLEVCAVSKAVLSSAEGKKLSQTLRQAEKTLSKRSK
# Assay: Trypanosoma cruzi tyrosyl tRNA synthetase (TcYRS) _High Tyrosine SOP; also: in the data most compounds retested in dose-response had high values
# Format: functional
# Set-up: scale not given: direction of the effect not stated beside the values
# Conditions: 30 µM
row,SMILES,Percent Effect [%]
1,CCCS(=O)(=O)c1ncc(CN2CCC(CO)CC2)n1CC1CCCO1 (stereo not drawn),0
2,CS(=O)(=O)NC1CCN(C(=O)NCCc2ccccc2F)CC1,6.93
3,Cn1ccc(CN2CCC(CCc3ccc(O)cc3)CC2)cc1=O,0
4,Cc1cc(N2CCN(CCO)CC2)nc(-c2ccncc2)n1,7.45
5,COc1c(CNC2CCN(C(C)(C)C)CC2)c(C(C)C)nn1C,12.3
6,O=C1[C@@H]2CCN(Cc3ccncc3)C[C@@H]2OCCN1c1ccccc1,8.51
7,CC(C)c1cc(NC(=O)c2ccc(NC3CC3)nc2)[nH]n1,7.77
8,CN(C)C(=O)N1C[C@@H]2CC[C@H](C1)N(Cc1ccc3nsnc3c1)C2,0
9,Cc1csc(N2CCCN(Cc3noc(C)n3)CC2)n1,5.21
10,CC(C)c1nccn1C1CCCN(C(=O)c2ccc3c(c2)OCO3)C1 (stereo not drawn),0
11,Cc1nc(C)n(C2CCCN(C(=O)c3cc(C(N)=O)cs3)C2)n1 (stereo not drawn),2.08
12,CCN1CC(C(=O)NCc2ccccc2-n2cccn2)CC1=O (stereo not drawn),5.71
13,Cc1cnn(C2CN(CC(O)c3ccc(F)cc3)C2)c1 (stereo not drawn),6.01
14,CC(C)CN1CCN(Cc2nc3ccccc3[nH]2)[C@H]2CS(=O)(=O)C[C@H]21,14
15,OCCC1CN(C2CCC2)CCN1C1CCCC1 (stereo not drawn),1.05
16,Cc1cc(C)c2nc(CN3CC[C@@H](O)C3)cc(O)c2c1,13.2
17,c1ccc(CN2CCN(Cc3cscn3)CC2)cc1,8.57
18,O=C(CSc1nncs1)N1CCN(Cc2ccc(Cl)s2)CC1,4.3
19,CC1CN(C(=O)CN(Cc2ccco2)C2CC2)CCO1 (stereo not drawn),1.91
20,C=Cc1ccc(C(=O)N2CCCC(Nc3ccc(OC)cc3)C2)cc1 (stereo not drawn),10.1

row,SMILES,Percent Effect [%]
1,COCc1ncn2c1CN(C(=O)C1CC=CC1)CC2,6.45
2,c1ccc(Cn2ccnc2CN2CCOC(Cn3cccn3)C2)cc1 (stereo not drawn),8.33
3,CC(C)c1csc(C2CCCN(C(=O)c3ccc(=O)n(C)n3)C2)n1 (stereo not drawn),4.3
4,Cc1csc(C2CCCCN2C(=O)CN(C)C2CC2)n1 (stereo not drawn),1.04
5,CC(C)NC(=O)N1CCN(CC2CC2)CC2(CC(=O)N(C)C2)C1 (stereo not drawn),82.2
6,Cc1ccc(C(=O)N2CC[C@@H]3[C@H]2CCC(=O)N3c2ccccc2)o1,7.45
7,Cn1cc(CN2CCCN(C(=O)c3ccc4c(c3)COC4)CC2)cn1,7.39
8,O=C(c1cncc(N2CCC3(CCNCC3)CC2)n1)N1CCCC1,7.1
9,Cn1ncc2c(=O)[nH]c(CN3CCC(Cc4ccccc4)CC3)nc21,9.36
10,O=C(NCc1cnc2n1CCN(Cc1ccsc1)CC2)C1CCC1,7.53
11,CC(=O)c1cn(CCC(=O)N[C@H](C(=O)O)C(C)C)c2ccccc12,7.41
12,Cc1nn(C)c(C)c1C1CCCN1C(=O)CCCn1cccn1 (stereo not drawn),0.493
13,COc1nc2c(cc1C(=O)N1C[C@H](N)C[C@H]1C(=O)NC(C)C)CCC2,6.32
14,OC1CCN(Cc2c(C3CCCNC3)[nH]c3ncccc23)CC1 (stereo not drawn),-5.38
15,CCN1CC2(CC1=O)CN(Cc1ccco1)CCN(C(=O)N(C)C)C2 (stereo not drawn),5.21
16,Cc1ccc(C(CNCc2ccncc2)N2CCOCC2)s1 (stereo not drawn),1.98
17,CCOc1ncccc1C(=O)N1CCCCC1c1nccs1 (stereo not drawn),4.43
18,Cn1cc(CN2CC[C@@H]3[C@@H](CCC(=O)N3CCc3c[nH]cn3)C2)cn1,1.04
19,O=C(c1cscn1)N1CCC[C@]2(C[C@H](OCC3CC3)CO2)C1,4.25
